Assay results taken from PubChem BioAssay AID624330 (Southern Research Specialized Biocontainment Screening …, 2012).
The campaign covered roughly 340,000 compounds. About 2,100 (0.62%) were called active.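 How the source made its calls: active means first-screen hits whose inhibition reached a set limit at any dose in the follow-up dose series; inconclusive means inhibition above the set first-screen limit but never retested; inactive means the rest.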 These entries were drawn from the full list. Measured potencies and affinities stand elsewhere.

biological target: Rac GTPase-activating protein 1 (Homo sapiens) (UniProt Q9H0H5); assay: MgcRacGAP GTPase-activating activity inhibitors, confirmation, biochemical, ADP Hunter fluorescence, primary and confirmatory (AID 624330); settings: MgcRacGAP-stimulated Rac1 GTP hydrolysis, at 30 µM, active compounds read high, GST-tagged Rac1 F28L mutant substrate;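 further: fluorescence reports GDP produced by GAP-driven GTP hydrolysis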
Sequence (Q9H0H5 whole entry, looked up): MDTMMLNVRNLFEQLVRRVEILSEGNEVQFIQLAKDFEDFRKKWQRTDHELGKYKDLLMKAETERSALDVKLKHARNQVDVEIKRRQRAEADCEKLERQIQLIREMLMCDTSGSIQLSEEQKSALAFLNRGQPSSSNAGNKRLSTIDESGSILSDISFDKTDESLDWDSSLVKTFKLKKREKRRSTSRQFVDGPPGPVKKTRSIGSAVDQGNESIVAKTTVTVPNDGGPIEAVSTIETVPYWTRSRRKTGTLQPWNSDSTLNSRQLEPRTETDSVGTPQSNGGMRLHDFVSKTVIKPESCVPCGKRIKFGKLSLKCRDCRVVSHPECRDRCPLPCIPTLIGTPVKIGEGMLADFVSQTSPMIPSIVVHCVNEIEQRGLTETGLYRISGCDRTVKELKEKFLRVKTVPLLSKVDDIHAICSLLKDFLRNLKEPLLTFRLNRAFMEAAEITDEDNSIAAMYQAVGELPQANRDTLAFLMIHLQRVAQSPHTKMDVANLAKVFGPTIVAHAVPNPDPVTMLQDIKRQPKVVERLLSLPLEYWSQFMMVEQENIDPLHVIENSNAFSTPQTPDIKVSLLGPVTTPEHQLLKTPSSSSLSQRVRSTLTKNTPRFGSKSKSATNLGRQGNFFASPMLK

inhibition, inactive:
CCOC(=O)c1sc(C)c2c1NC1(CCCCCC1)NC2=O 1.2%
COc1cc(OC)c(OC)cc1/C=N/NC(=O)c1cnccn1 9.21%
COc1cc(/C=N/NC(=O)c2cnccn2)cc(OC)c1OC 3.55%
COc1cccc(/C=N/NC(=O)c2cnccn2)c1 8.84%
COc1ccc(/C=N/NC(=O)c2cccnc2)cc1O 28.2%
CSc1ccccc1NC(=O)CN1CCN(c2ccccn2)CC1 6.87%
COc1ccccc1/C=N/Nc1cc(C)nc2ccc(C)cc12 14.4%
COc1ccc2nc(C)cc(N/N=C/c3ccccc3)c2c1 19.7%
COc1ccc2nc(C)cc(N/N=C/c3ccc(F)cc3)c2c1 13.3%
Cc1ccc2nc(C)cc(N/N=C/c3ccccc3O)c2c1 9.12%
COc1ccc(OC)c(S(=O)(=O)N2CCC3(CC2)CC(=O)c2ccccc2O3)c1 8.64%
O=C(Nc1ccc(C(=O)O)cc1)/C(=C\c1ccc2c(c1)OCO2)NC(=O)c1ccccc1 -1.61%
O=C(COC(=O)c1ccc([N+](=O)[O-])o1)Nc1ccc(N2CCOCC2)cc1 10.6%
O=C(O)c1ccc(N(c2ccccc2)c2ccccc2)cc1 6.47%
C/C(=N\N(c1ccccc1)c1ccccc1)c1ccc(N)cc1 18.1%
O=C(CSc1nc2ccc(NC(=O)CSc3nnnn3-c3ccccc3)cc2s1)Nc1ccccc1 2.46%
CN(C)c1ccc(C(=O)N2CCCC2)cc1 3.64%
CN(C)c1ccc(C(=O)NN2C(=O)c3ccccc3C2=O)cc1 8.64%
C[C@@H]1CN([C@@H](C)CO)C(=O)c2cc(Br)cnc2O[C@H]1CN(C)C(=O)c1ccc2c(c1)OCO2 13.5%
Cc1cccc(NC(=O)CCCN=C2NS(=O)(=O)c3ccccc32)c1C -1.68%
CCN(CC)c1ccc(/C=N/NC(=O)C(O)c2ccccc2)cc1 (stereo not drawn) 9.04%
CN(C)c1ccc(C=Nc2ccccc2)cc1 0.89%
CCN(CC)c1ccc(/C=N/NC(=O)CC(C)C)cc1 5.15%
CN(c1ccccc1)c1ccc(/C=N/NC(=O)CC#N)cc1 10.3%
NC(=S)N/N=C/c1ccccc1 11.7%
CCOc1ccc(/C=N/O)cc1 5.7%
Cc1ccc(N=Cc2ccc(N(C)C)cc2)cc1 3.33%
CCN(CC)c1ccc(C=N/C(C#N)=C(\N)C#N)cc1 6.79%
Cc1ccc(SCC(=O)n2nc(C)cc2C)cc1 3.7%
CSc1nc(NS(=O)(=O)c2ccc(F)cc2F)nn1C 6.35%
Cc1ccc(S(=O)(=O)N2CCN(C(=O)Cn3nc(C)c([N+](=O)[O-])c3C)CC2)cc1 6.68%
CC(C)Cn1c(N)c(C(=O)COC(=O)COc2cccc(C(F)(F)F)c2)c(=O)n(C)c1=O 6.32%
COC1CC(C)NC(=S)N1 (stereo not drawn) 12.9%
O=C(Cn1nnc2ccccc21)N/N=C/c1ccco1 10.9%
COc1ccc(NC(=O)c2ccc3c(c2)C(=O)N(CC2CCCO2)C3=O)cc1O (stereo not drawn) 0.29%
O=C(CSc1nnc(-c2ccco2)n1Cc1ccccc1)c1ccccc1 13.1%
O=C(CSc1nnc(-c2ccco2)n1Cc1ccccc1)NCc1ccccc1 5.14%
O=C(NN=Cc1ccc2c(c1)CCC2)c1ccccc1[N+](=O)[O-] 6.28%
Cc1cc(C)nc(N2N=C(CSc3ccc(Cl)cc3)CC2=O)n1 3.87%
COc1cccc(C(=O)NNC(=O)Cc2csc(N)n2)c1 10.7%
CCn1c(SCC(=O)c2[nH]c(C)c(C(C)=O)c2C)nnc1-c1ccccc1 11.9%
COc1ccc2cc(CN(C)C(=O)CN3C(=O)NC4(CCCC4)C3=O)ccc2c1 20.2%
COc1ccccc1CC(=O)Nc1cc2oc3ccccc3c2cc1OC 1.63%
COc1cc2c(cc1NC(=O)CCC(=O)O)oc1ccccc12 17.1%
CNC(=S)Nc1cc2oc3ccccc3c2cc1OC 13.3%
CCCNC(=S)Nc1cc2oc3ccccc3c2cc1OC 7.43%
NS(=O)(=O)c1ccc(CCNC(=O)c2ccc(Cl)nc2)cc1 4.85%
COC(=O)C[C@@H]1C[C@@H]2c3cc(NC(=O)NC4CCCCC4)ccc3O[C@@H]2[C@H](CO)O1 0.31%
CC(=O)c1ccc(N2CCN(C(=O)c3ccc(-c4ccccc4)cc3)CC2)cc1 6.62%
CN1c2cccc3cccc(c23)N(C)C1(C)C 17.8%
CN1c2cccc3cccc(c23)N(C)C1c1cccs1 29.9%
Cc1[nH]c2ccc(-c3n[nH]c(=S)n3Cc3ccccc3)cc2c1C 10.2%
c1ccc(-c2csc(NNC3=NCCCCC3)n2)cc1 -65.3%
COc1ccc(CNC(=O)c2ccc[nH]2)cc1Cl -1.95%
COc1cc(-c2n[nH]c(=S)n2-c2ccccc2C(F)(F)F)cc(OC)c1OC 0.91%
CCn1c(C)nc2cc(C(=O)N/N=C/c3cccc(OC)c3O)ccc21 15%
CCn1c(C)nc2cc(C(=O)N/N=C/c3ccc(O)c(O)c3O)ccc21 -97%
CCn1c(C)nc2cc(C(=O)N/N=C/c3ccccc3)ccc21 12.6%
CCn1c(C)nc2cc(C(=O)NN=Cc3ccc([N+](=O)[O-])cc3)ccc21 8.03%
CCn1c(C)nc2cc(C(=O)N/N=C/c3ccccc3C)ccc21 4.28%
CCn1c(C)nc2cc(C(=O)N/N=C/c3ccc(N4CCOCC4)cc3)ccc21 9.18%
O=C(O)CCCN1C(=O)c2ccc(Oc3cccc([N+](=O)[O-])c3)cc2C1=O 1.11%
Cc1ccc(OCC(=O)NNC(=O)c2ccco2)c(C)c1 8.22%
